IDE inh: human IDE inhibitors in live cells, primary screen, fluorescence polarization, HEK cells, FAbetaB substrate; FAbetaB cleavage; inhibition, % at 5.59 µM; 0.41% of 320,000 active;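 active means percent inhibition above the average of all tested compounds plus 3 SD, set per screening campaign, cut at about 16% in these data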;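 further: IDE supplied by intact live HEK cells; FP after avidin binding of uncleaved biotin substrate so inhibition keeps polarization high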
Myeloid diff MLP: induction of myeloid progenitor differentiation, primary screen, cell-based, flow cytometry, MLPCN library; AID 624256, 2012; ER-HoxA9 myeloid progenitors, lysozyme-GFP differentiation; calls only at 10 µM; 1% of 360,000 active;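 active means normalized GFP-positive differentiation at or above the plate's own cutoff, the solvent-only control mean plus 3 SD; inconclusive means no clear call, values can overlap the other calls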;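 further: cells exposed to compound for four days before flow analysis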
CRFBP-R2 block: antagonists of CRF-BP/CRF-R2 complex, primary screen, cell-based, HEK293, calcium dye fluorescence, uHTS; CRF-induced calcium fluorescence; 0.59% of 350,000 active; inhibition, % at 11.8 µM;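 active means inhibition of the ligand-induced calcium signal above about 50% at the single tested concentration, limit read from the data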
IDE act: human IDE activators in live cells, primary screen, fluorescence polarization, HEK cells, FAbeta-B substrate; Insulin-degrading enzyme (Homo sapiens), P14735; FAbeta-B cleavage; 0% vehicle, 100% cell-free pure enzyme wells; activation, % at 5.96 µM; 0.073% of 340,000 active; AID 493087, 2011;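 active means activation above the mean of all tested compounds plus 3 SD, set per screening campaign, cut at about 17% in these data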
CRFR2-BP ag: agonists of CRF-BP/CRF-R2 complex, primary screen, cell-based, HEK293, calcium dye fluorescence, uHTS. CRF-binding protein / CRF receptor 2 complex (human). calcium dye fluorescence (FLIPR); percent of saturating CRF peptide response. activation, % at 13.2 µM. 0.46% of 350,000 active;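 active means activation of at least 50%, plus an integration ratio under a set limit after plate pattern correction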
TPT1 inh: Candida albicans TPT1 enzyme inhibitors, primary screen, biochemical, fluorescence polarization; recombinant caTPT1, FP RNA substrate dephosphorylation; inhibition, % at 5 µM; AID 1962, 2009; 0.81% of 300,000 active; tRNA 2'-phosphotransferase TPT1 (Candida albicans SC5314);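 active means inhibition above the mean of all tested compounds plus 3 SD, set per screening campaign, cut at about 24% in these data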
Each line names hits and unclear results; the compound was inactive in the other large screens. The list is not random: actives were taken first. Their share in the collection is about 2.6%.

Nc1cccc2c1C(=O)N(CC(=O)NC13CC4CC(CC(C4)C1)C3)C2=O	none
O=C1N/C(=N/N=C/c2ccc(F)cc2)SC1c1ccccc1 (centres undefined)	CRFBP-R2 block 52.3 (no result: IDE act)
CC(C)c1ccc(-n2cccc2/C=C2/C(=N)N3C=CSC3=NC2=O)cc1	none
Cc1ccc(NC(=O)[C@H](Cc2c[nH]c3ccccc23)NC(=O)[C@@H]2Cc3ccccc3CN2)c(C)c1	Myeloid diff MLP active
O=C(c1ccco1)N1CCN(c2c([N+](=O)[O-])nn(-c3cccc(Cl)c3)[n+]2[O-])CC1	none
COc1cc(C2C=C(c3cccs3)Nc3ncnn32)cc(OC)c1OC (centres undefined)	CRFR2-BP ag 221 (no result: IDE inh, TPT1 inh)
O=C1COc2ccc(S(=O)(=O)NCCc3ccccc3)cc2N1	Myeloid diff MLP active
COc1ccc(NC(=O)CSc2nc3[nH]ncc3c(=O)n2-c2ccccc2OC)cc1OC	IDE inh 20.8
O=C(O)c1cc(-c2ccc3ccccc3c2)nc2ccc(F)cc12	Myeloid diff MLP active
CCOC(=O)c1ccc(NC(=S)N2CCSC2c2ccc(Cl)cc2)cc1 (centres undefined)	CRFR2-BP ag 120.4
CCC(C)C(=O)Nc1nnc(SCC(=O)NC(C)(C)C)s1 (centres undefined)	CRFBP-R2 block 67
O=C(COc1cccc(Cl)c1)Nc1ccc(N2CCOCC2)cc1	CRFBP-R2 block 80
CCOC(=O)C(CCCCOc1ccc([N+](=O)[O-])cc1)C(=O)OCC	CRFBP-R2 block 62
Cc1ccc(OCC(=O)OC(C)CN2CCCCC2)cc1 (centres undefined)	none
CC(C)(CC(=O)O)CC(=O)N1CCN(c2nc3cc(Cl)ccc3s2)CC1	none
O=C(Nc1ncc(Cc2ccc(Cl)cc2Cl)s1)c1ccc([N+](=O)[O-])cc1	CRFR2-BP ag 74.0
Cc1cccc(C(C)C)c1-n1nnnc1-c1ccccc1	CRFBP-R2 block 54
FC(F)(F)c1cnc(NNC(=S)Nc2ccc(Cl)cc2)c(Cl)c1	CRFR2-BP ag 52
COc1cccc(CNS(=O)(=O)c2cc(Br)ccc2Br)c1	none (no result: IDE inh, IDE act, TPT1 inh)
CC(C)c1ccc(NC(=O)c2ccc3c(c2)C(=O)N(Cc2cccnc2)C3=O)cc1	none
Cc1cnc(NC(=O)c2sc(Nc3ccccc3)nc2N)o1	none (no result: IDE act)
COc1ccc(OCC(=O)NC(=S)Nc2ccc3c4c(cccc24)CC3)cc1	none
O=C(Nc1ccccc1N1CCCC1)c1ccc([N+](=O)[O-])o1	Myeloid diff MLP active
CCc1ccc(N2C(=O)c3sc4nnc(C)c(=O)n4c3C2=O)cc1	none
COc1ccc(Oc2c(OC)cc(NCc3ccc(CN)cc3)c3ncccc23)cc1	Myeloid diff MLP active (no result: IDE inh, IDE act, TPT1 inh)
N#CCC(=O)Nc1ccc(C(=O)OCC(=O)N2CCN(C(=O)c3ccco3)CC2)cc1	none (no result: TPT1 inh)
O=S(=O)(c1ccc(N2CCOCC2)c(Cl)c1)N1CCOCC1	none
CCN(c1ccc(NS(=O)(=O)c2cc(Cl)ccc2Cl)cc1)C(C)C	CRFBP-R2 block 54.7
COc1cc(CNc2ccccc2SC)ccc1O	CRFBP-R2 block 55.2
C=C(C)CN1CCN(c2ccc(N3C(=O)CCCC3=O)cc2[N+](=O)[O-])CC1	none
CC(C)OC(=O)CC(=O)CSc1nc(-c2ccc(F)cc2)cc(-c2ccccc2)c1C#N	none
COc1cccc(C2C(C(=O)c3sc(C)nc3C)=C(O)C(=O)N2CCN2CCOCC2)c1OC (centres undefined)	none
O=S(=O)(NC1CCCCC1N1CCN(c2ccccc2F)CC1)c1ccc(Cl)cc1 (centres undefined)	CRFR2-BP ag 93
CC(C)c1cccc(-c2csc(C(O)c3cccc(Cl)c3)n2)c1 (centres undefined)	none (no result: IDE inh, CRFBP-R2 block, IDE act, CRFR2-BP ag, TPT1 inh)
CC(=O)C1=C(C)NC(SCC(=O)c2ccccc2)=C(C#N)C1c1ccco1 (centres undefined)	none (no result: Myeloid diff MLP, CRFBP-R2 block, IDE act, CRFR2-BP ag)
O=C(COC(=O)c1ccc([N+](=O)[O-])s1)Nc1cccc(S(=O)(=O)NC2=NCCCCC2)c1	CRFBP-R2 block 68
O=C(NC(=O)c1cc([N+](=O)[O-])ccc1Cl)C1=C(N2CCCC2)COC1=O	none (no result: TPT1 inh)
COC(=O)Cc1ccc(NC(=S)NCCO)cc1	none
N=c1n(Cc2ccccc2)c2ccccc2n1CC(O)COc1ccc(Cl)cc1Cl (centres undefined)	Myeloid diff MLP inconclusive, IDE act 20.4 (no result: IDE inh, TPT1 inh)
COc1ccccc1-c1nnc(Nc2nc3c(OC)cccc3s2)o1	Myeloid diff MLP inconclusive, CRFBP-R2 block 53
COc1cc(/C=N/NC(=O)c2cccc(C(=O)N/N=C/c3ccc(O)c(OC)c3)n2)ccc1O	none (no result: IDE inh, TPT1 inh)
CNc1nc(-c2c(C)[nH]c3ccc(OC)cc23)cs1	CRFBP-R2 block 87.9
Cn1c(SCC(=O)N/N=C/c2cc([N+](=O)[O-])ccc2O)nnc1-c1ccccc1	CRFR2-BP ag 62
COC(=O)c1c(NC(=O)COC(=O)CCNS(=O)(=O)c2ccc(NC(C)=O)cc2)sc(C)c1C	none
CCCCn1c(N)c(N(CC(C)C)C(=O)c2ccc(S(=O)(=O)N3CCC(C)CC3)cc2)c(=O)[nH]c1=O	none
O=C(COc1ccccc1F)N1N=C(c2cccs2)CC1c1ccco1 (centres undefined)	none (no result: IDE inh, TPT1 inh)
Cc1[nH]n(-c2ccccc2)c(=O)c1/C=N/N1C(=O)c2cccc3cccc(c23)C1=O	CRFR2-BP ag 62
Cc1ccc(NC(=O)CSc2nc3[nH]ncc3c(=O)[nH]2)c(C)c1	none
COc1cccc2sc(NN)nc12	none
O=C(Nc1nnc(C(F)(F)F)s1)c1ccc(Br)s1	CRFBP-R2 block 54, CRFR2-BP ag 98
O=C(CCc1nnc2ccc(NCc3ccco3)nn12)Nc1ccccc1F	Myeloid diff MLP inconclusive
COc1ccc(S(=O)(=O)Nc2c(O)c3ccccc3oc2=O)cc1	Myeloid diff MLP active

Assay outcomes deposited in PubChem by several laboratories.
